{"source": "PubChem BioAssay (Tox21)", "note": "Unmarked numbers belong to inactive results. Active and inactive are the calls of the source. Calls follow the shape of the dose curve; as a rule, active = well fitted curve in the direction sought with a large enough effect in the repeat runs; inconclusive = weak or mixed curves; inactive = flat fitted curve, though single readings scatter. % is scaled to controls: 0 for no effect and ±100 for the full control effect."}
{"assay": "qHTS assay to test for compound auto fluorescence at 535 nm (green) in HEK293 cell free culture (AID 720682)", "settings": "cell-free medium, green autofluorescence 485/535 nm, stronger effect = higher value; series mostly up to 91.3 µM", "procedure,_shortened": "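Intrinsic compound fluorescence is measured in culture medium containing 10% FBS, with excitation at 485 nm and detection at 535 nm, referenced to fluorescein.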"}
{"smiles": "NCCCN1CCN(CCCN)CC1", "outcome": "inactive"}
{"smiles": "CCCOCCC", "outcome": "inactive"}
{"smiles": "CCCCNC(=S)NCCCC", "outcome": "inactive"}
{"smiles": "OCCN(CCO)CCN(CCO)CCO", "outcome": "inactive"}
{"smiles": "CC(C)C1=CC2=CC[C@@H]3[C@](C)(CCC[C@@]3(C)C(=O)O)[C@H]2CC1", "outcome": "inactive"}
{"smiles": "NC/C=C/C(=O)O", "outcome": "inactive"}
{"smiles": "COc1ccccc1N1CCN(CCCNc2cc(=O)n(C)c(=O)n2C)CC1", "outcome": "inactive"}
{"smiles": "CCN1CC(CCN2CCOCC2)C(c2ccccc2)(c2ccccc2)C1=O", "note": "(centres undefined)", "outcome": "inactive"}
{"smiles": "C[C@@H]1CN(c2c(F)c(N)c3c(=O)c(C(=O)O)cn(C4CC4)c3c2F)C[C@H](C)N1", "outcome": "inactive"}
{"smiles": "CCOC(=O)c1ccccc1O", "outcome": "inactive"}
{"smiles": "CC(=O)N[C@@H](CC(C)C)C(=O)O", "outcome": "inactive"}
{"smiles": "CC(C)CC(=O)OCc1ccccc1", "outcome": "inactive"}
{"smiles": "CC/C=C\\CCOC(=O)CCCCC", "outcome": "inactive"}
{"smiles": "Cc1ccc(C=O)s1", "outcome": "inactive"}
{"smiles": "FC(F)(F)C(Cl)(Cl)Cl", "outcome": "inactive"}
{"smiles": "CC(C)c1ccccc1", "outcome": "inactive"}
{"smiles": "O=Cc1ccc(F)c(Br)c1", "outcome": "inactive"}
{"smiles": "CCCC1CCC(=O)O1", "note": "(centres undefined)", "outcome": "inactive"}
{"smiles": "CN1CCN(c2c(F)cc3c(=O)c(C(=O)O)cn4c3c2SCC4)CC1", "outcome": "inactive"}
{"smiles": "O=c1[nH]cnc2c1ncn2[C@@H]1O[C@H](CO)[C@@H](O)[C@H]1O", "outcome": "inactive"}
{"smiles": "CCOC(=O)[C@H](CCc1ccccc1)N[C@@H](C)C(=O)N1Cc2cc(OC)c(OC)cc2C[C@H]1C(=O)O", "outcome": "inactive"}
{"smiles": "COc1nc(C)nc(NC(=O)NS(=O)(=O)c2ccccc2OCCCl)n1", "outcome": "inactive"}
{"smiles": "FC(F)(F)c1ccccc1", "outcome": "inactive"}
{"smiles": "CCCCc1ccc2nc(NC(=O)OC)[nH]c2c1", "activity change": "0.0865% [at 18.6 µM]"}
